Assay outcomes deposited in PubChem BioAssay by The Scripps Research Institute Molecular Screening Center.
A selection: hits, their analogues and other compounds. The true share with any hit is near 4.1%.
DAX1 inh-1: DAX1 (NR0B1) inhibitors, primary screen, cell-based, HEK293, Gal4-DAX1, luciferase luminescence. AID 504766, 2011. actives 0.99% (n = 340,000). inhibition, % at 6.75 µM. HEK293 Gal4-DAX1 luciferase reporter. Nuclear receptor subfamily 0 group B member 1 (Homo sapiens), P51843;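 active = inhibition above the mean over all tested compounds plus 3 SD, cut at about 4.2% in these data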;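 note: 0% = DAX1-transfected cells with DMSO and 100% = empty-vector control cells with DMSO; inhibition shows as a rise in luminescence from relieved DAX1 repression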
Target sequence (P51843 207-470 limits assumed): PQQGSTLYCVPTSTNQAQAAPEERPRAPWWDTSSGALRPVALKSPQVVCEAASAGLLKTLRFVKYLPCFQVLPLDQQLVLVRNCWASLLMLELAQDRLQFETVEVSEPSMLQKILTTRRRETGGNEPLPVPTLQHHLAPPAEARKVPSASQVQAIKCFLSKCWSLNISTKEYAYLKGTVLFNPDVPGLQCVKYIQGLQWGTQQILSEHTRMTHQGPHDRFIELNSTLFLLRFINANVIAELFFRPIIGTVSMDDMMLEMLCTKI
DAX1 inh-2: DAX1 (NR0B1) inhibitors on StAR promoter, primary screen, cell-based, luminescence, SF-1 (NR5A1), full-length DAX-1. HEK293T StAR-luciferase reporter, SF-1/DAX-1 repression relief. actives 1.1% (n = 370,000). inhibition, % at 6.8 µM;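 active = inhibition above the mean over all tested compounds plus 3 SD, cut at about 3.6% in these data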;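 note: 0% = DAX-1 cells with DMSO and 100% = cells lacking DAX-1 with DMSO; higher inhibition means more luminescence from relief of DAX-1 repression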
ssDAF12 agonist: S. stercoralis DAF-12 nuclear receptor activators, primary screen, cell-based, luminescence, HEK293, GRIP1 co-expression, lit1-tk-luc. Nuclear hormone receptor DAF-12 (Strongyloides stercoralis). HEK293 ssDAF-12/GRIP1 lit1-tk-luc reporter; % of 3 µM dafachronic acid response. activation, % at 6.8 µM. actives 1% (n = 370,000). AID 652126, 2013;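 active = activation above the mean over all tested compounds plus 3 SD, cut at about 0.9% in these data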;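 note: 0% = DMSO-only wells and 100% = 3 µM delta7-dafachronic acid wells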
hgDAF12 agonist: H. glycines DAF-12 receptor agonists, primary screen, cell-based, luminescence, HEK293, GAL4 fusion, UAS-luciferase | AID 687014, 2013 | actives 1.8% (n = 370,000) | Nuclear hormone receptor DAF-12 (Heterodera glycines), GAL4 fusion | HEK293 GAL4-hgDAF12 UAS-luciferase reporter, agonist luminescence; normalized to butyrate control | activation, % at 6.8 µM;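 active = activation above a cutoff set at the mean of all screened compounds plus 3 SD, cut at about 10% in these data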;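 note: 0% = DMSO wells and 100% = sodium butyrate wells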
hcDAF-12 act: H. contortus DAF-12 nuclear receptor activators, primary screen, cell-based, luminescence, HEK293, lit1-tk-luc reporter. activation, % at 6.8 µM. HEK293 hcDAF-12 lit1-tk-luc reporter; 0% DMSO, 100% Δ7-dafachronic acid. actives 1.4% (n = 370,000). AID 652067, 2013;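 active = activation above the mean of all tested compounds plus 3 SD, cut at about 5.5% in these data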;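 note: 100% = response to 3 µM Δ7-dafachronic acid high control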
LXR ag: LXR agonists, Gal4 luciferase reporter, confirmation, counter-screen for hcDAF-12 agonist project, cell-based, luminescence, HEK293, H. contortus campaign; shares compounds with hcDAF-12 act; HEK293 Gal4-LXR tk-luc reporter, 24 h; normalized: DMSO 0%, positive control 100%; activation, % at 6.8 µM; 3,400 tested, under 10 active; AID 743027, 2013;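 active = mean percent activation of the reporter above a cutoff set as the average over tested compounds plus their standard deviation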
hcDAF12 conf: H. contortus DAF-12 receptor agonists, confirmation, cell-based, luminescence, HEK293, lit1-tk-luc, triplicate | shares compounds with hcDAF-12 act | HEK293 hcDAF-12 lit1-tk-luc reporter; % of Δ7-dafachronic acid response | activation, % at 6.8 µM | actives 61% (n = 3,400) | AID 743032, 2013;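 active = mean activation across triplicate tests above the threshold derived from the earlier primary screen, cut at about 5.5% in these data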;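 note: 0% = DMSO only wells and 100% = 3 µM Δ7-dafachronic acid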
Numbers without * were called inactive; . = no result given.

SMILES | DAX1 inh-1 | DAX1 inh-2 | ssDAF12 agonist | hgDAF12 agonist | hcDAF-12 act | LXR ag | hcDAF12 conf
O=C(N/N=C/c1ccc(OCc2ccccc2)cc1)c1cccs1 | 1.9 | 0.7 | -0.8 | 8.8 | 1.9 | . | .
C(=N\Nc1nncc2ccccc12)/c1ccccc1 | 3.1 | 1.8 | 0.3 | 8.4 | 7.7* | 1.9 | 13.6*
O=c1c2ccccc2cnn1-c1ccc(Cl)cc1 | 1.3 | 2.9 | 1.9* | 16.8* | 12.1* | 1.6 | 10.2*
COc1ccc(Br)c(C(=O)Nc2nc3ccccc3[nH]2)c1 | 0.5 | 1.0 | -0.6 | 3.1 | 1.3 | . | .
CCn1cc(C(=O)O)c(=O)c2cnc(N3CCN(C(=S)Nc4ccccc4)CC3)nc21 | 2.8 | 0.4 | -1.9 | -0.4 | -0.4 | . | .
Fc1cccc(Cl)c1/C=N/Nc1ccccn1 | 0.9 | 0.3 | 0.6 | 6.4 | 7.0* | 0.2 | 10.0*
N/C(=N\OC(=O)c1ccc(Cl)cc1Cl)c1ccc(Cl)cc1 | 4.2 | -0.1 | 0.0 | 2.3 | 2.2 | . | .
Cc1cc(NC(=O)c2ccccc2O)nc(C)n1 | -0.6 | -0.1 | -0.2 | -1.8 | 7.7* | 0.3 | 5.2
O/C(=C\c1ccc2ccccc2n1)c1ccncc1 | 2.3 | 3.6 | 1.2* | 11.8* | 8.6* | 1.4 | 11.9*
C[C@H]1[C@@H](N(C)Cc2cccs2)CC[C@@]23CCCN2C(=O)CCC[C@@H]13 | . | . | -1.2 | 7.4 | 0.5 | . | .
CN(C)c1ccc(/C=N/Nc2nncc3ccccc23)cc1 | 2.1 | 3.6 | 1.4* | 14.4* | 8.0* | 2.1 | 11.3*
O=C(CN1CCCc2ccccc21)NCc1ccc(Cl)cc1 | . | 0.6 | -0.3 | 2.3 | 2.5 | . | .
Cc1ccc(C2=Nc3ccccc3N=C(C(Cl)Cl)C2)cc1 | -0.8 | 3.8* | 2.8* | 19.1* | 16.9* | 1.3 | 9.9*
O=C(CCCC(=O)N1CCN(c2ccccc2F)CC1)N1CCN(c2ccccc2F)CC1 | 1.8 | 0.5 | -1.2 | -0.5 | -1.5 | . | .
COc1cc(NC(=O)c2cc(-c3ccco3)on2)c(OC)cc1Cl | 2.3 | 0.7 | -0.4 | 4.0 | 6.6* | 0.1 | 7.7*
CCOC(=O)c1cn[nH]c1NC(=S)Nc1ccc(Cl)cc1 | . | 2.0 | -0.4 | 9.9 | 7.9* | 2.3 | 10.4*
Cn1ccnc1Sc1ccc(/C=N/NC(=O)c2ccccc2O)cc1[N+](=O)[O-] | 0.3 | 0.0 | 0.6 | 5.5 | 9.5* | 0.1 | 7.2*
CC(=O)Nc1ccc(S(=O)(=O)Nc2nc3ccccc3nc2Nc2ccc(S(N)(=O)=O)cc2)cc1 | 0.8 | -0.3 | -0.7 | 0.1 | 3.3 | . | .
Cc1ccc2nc(NC(=O)c3ccccn3)sc2c1 | -7.7 | -5.6 | -3.6 | -13.8 | -4.1 | . | .
COC(=O)C1CN(Cc2cn(CCOC(C)=O)nn2)CCS(=O)(=O)N1Cc1ccc(Cl)cc1 (stereo not given) | . | -0.9 | 0.6 | -0.5 | -1.3 | . | .
